{
  "source": "PubChem BioAssay (NCATS)",
  "note": "Records with an inconclusive call do not appear. Where a call stands in place of a potency, no number is given. Calls of active or inactive are those of the source. The call rests on the fitted dose curve; in most records, active means well fitted inhibition curve with a large enough effect; inconclusive means small, poorly fitted or top-dose-only effect; inactive means flat fitted curve, though single readings scatter.",
  "data": [
    {"target": "Voltage-gated inwardly rectifying potassium channel KCNH2 (Homo sapiens) (UniProt Q12809)", "sequence (Q12809 whole entry, looked up)": "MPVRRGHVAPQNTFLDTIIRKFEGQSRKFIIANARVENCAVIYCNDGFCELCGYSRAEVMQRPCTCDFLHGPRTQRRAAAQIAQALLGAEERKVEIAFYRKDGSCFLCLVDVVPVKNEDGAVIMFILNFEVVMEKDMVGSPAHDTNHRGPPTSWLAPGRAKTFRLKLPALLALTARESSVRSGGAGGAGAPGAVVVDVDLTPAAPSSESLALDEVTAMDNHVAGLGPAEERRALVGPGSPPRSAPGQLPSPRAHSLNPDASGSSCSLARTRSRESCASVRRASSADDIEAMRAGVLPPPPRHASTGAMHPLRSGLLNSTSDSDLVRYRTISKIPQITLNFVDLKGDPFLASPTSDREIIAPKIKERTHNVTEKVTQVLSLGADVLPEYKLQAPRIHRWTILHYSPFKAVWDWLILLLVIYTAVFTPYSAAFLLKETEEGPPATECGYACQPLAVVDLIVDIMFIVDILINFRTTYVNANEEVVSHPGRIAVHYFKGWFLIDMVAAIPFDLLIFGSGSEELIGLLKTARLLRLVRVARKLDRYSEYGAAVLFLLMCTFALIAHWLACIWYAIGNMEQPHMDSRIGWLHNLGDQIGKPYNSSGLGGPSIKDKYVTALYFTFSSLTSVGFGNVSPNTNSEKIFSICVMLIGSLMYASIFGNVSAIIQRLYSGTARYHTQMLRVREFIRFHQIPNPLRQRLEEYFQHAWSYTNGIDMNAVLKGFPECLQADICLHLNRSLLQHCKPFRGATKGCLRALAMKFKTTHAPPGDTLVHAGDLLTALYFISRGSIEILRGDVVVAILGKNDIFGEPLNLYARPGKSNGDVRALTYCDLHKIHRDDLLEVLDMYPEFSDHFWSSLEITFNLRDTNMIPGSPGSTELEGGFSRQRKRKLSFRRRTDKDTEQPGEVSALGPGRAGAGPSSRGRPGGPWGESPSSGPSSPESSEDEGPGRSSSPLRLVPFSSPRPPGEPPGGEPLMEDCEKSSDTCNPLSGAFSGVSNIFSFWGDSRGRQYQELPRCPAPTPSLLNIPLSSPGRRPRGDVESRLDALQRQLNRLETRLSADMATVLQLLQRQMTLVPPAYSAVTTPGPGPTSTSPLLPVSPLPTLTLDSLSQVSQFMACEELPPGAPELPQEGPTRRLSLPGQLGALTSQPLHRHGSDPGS", "experiment": "qHTS Assay for Small Molecule Inhibitors of the Human hERG Channel Activity (AID 588834);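 further: top concentration of the series differs between compounds; lower thallium flux fluorescence means stronger hERG block; nearly all actives have a fitted effect of over 50% in size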", "settings": "U2OS BacMam hERG, FluxOR thallium flux fluorescence; series mostly up to 46.1 µM", "how_it_was_run": "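In hERG-transduced U2OS cells, dye-loaded for 1 hr at room temperature in dark, test compounds incubated 10 min at 37 °C before thallium stimulation. AC50 values derived by Hill modelling of concentration-response.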", "values": [
      {"smiles": "CC(C)[C@@H](C)/C=C/[C@@H](C)[C@H]1CC[C@H]2/C(=C/C=C3\\C[C@@H](O)CC[C@@H]3C)CCC[C@]12C", "Potency": "inactive"},
      {"smiles": "C[C@@H](O)[C@H]1C(=O)N2C(C(=O)[O-])=C(SC3Cn4cnc[n+]4C3)[C@H](C)[C@H]12", "note": "(stereo partly specified)", "Potency": "inactive"},
      {"smiles": "CO/N=C(\\C(=O)N[C@@H]1C(=O)N2C(C(=O)O)=C(C[N+]3(C)CCCC3)CS[C@H]12)c1csc(N)n1", "Potency": "inactive"},
      {"smiles": "COc1cc2c(cc1OC)[C@@H](c1ccccc1)CN(C)CC2", "Potency": "inactive"},
      {"smiles": "CC[C@@H]1/C=C(\\C)C[C@H](C)C[C@H](OC)[C@H]2O[C@@](O)(C(=O)C(=O)N3CCCC[C@H]3C(=O)O[C@H](/C(C)=C/[C@@H]3CC[C@@H](Cl)[C@H](OC)C3)[C@H](C)[C@@H](O)CC1=O)[C@H](C)C[C@@H]2OC", "Potency": "inactive"},
      {"smiles": "CC(C)CN(C[C@@H](O)[C@H](Cc1ccccc1)NC(=O)O[C@@H]1CCOC1)S(=O)(=O)c1ccc(N)cc1", "Potency": "inactive"},
      {"smiles": "C=CC1=C(C(=O)O)N2C(=O)[C@@H](NC(=O)/C(=N\\O)c3csc(N)n3)[C@H]2SC1", "note": "(stereo in doubt)", "Potency": "inactive"},
      {"smiles": "CC1=C(/C=C/C(C)=C/C=C/C(C)=C/C=C/C=C(C)/C=C/C=C(C)/C=C/C2=C(C)C[C@@H](O)CC2(C)C)C(C)(C)C[C@H](O)C1", "Potency": "inactive"},
      {"smiles": "NC(=O)[C@@H]1C[C@]2(NC(=O)NC2=O)c2cc(F)ccc2O1", "Potency": "inactive"},
      {"smiles": "COc1ccc2cc([C@H](C)CO)ccc2c1", "Potency": "inactive"},
      {"smiles": "CC(C)=CCC/C(C)=C/CC/C(C)=C/CC/C(C)=C/CC1=C(C)C(=O)c2ccccc2C1=O", "Potency": "inactive"}
    ]}
  ]
}
